Activity calls are given as the source filed them. The calls were made as follows: active = hit-call score of the fitted dose curve at least 0.9, where 1 is the maximum; inactive = score below 0.9.
Assays:
[1] = APR_HepG2_CellCycleArrest_24hr: Apredica 24-hour HepG2 Assay for Cell Cycle Arrest (AID 2282905); settings: imaging, actives raise or lower the signal;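 also: cell cycle arrest scored as ratio of 2N to 4N nuclear DNA content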
Summary of the method: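 Compounds at 0.39–200 uM (0.5% DMSO) for 24 h, then fixed and Hoechst 33342 stained. Cell-cycle analysis of nuclear DNA content by high-content imaging, fitted bidirectionally versus DMSO.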

[2] = APR_HepG2_NuclearSize_24hr: Apredica 24-hour HepG2 Assay for Nuclear Size (AID 2282907); settings: high-content imaging, actives raise or lower the signal
Summary of the method: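 HepG2 cells exposed 24 h to compounds at 0.39–200 uM (0.5% DMSO), fixed, Hoechst 33342 stained and imaged at 20x; nuclear diameter measured by automated image analysis, fitted bidirectionally against DMSO controls.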

[3] = APR_HepG2_CellLoss_24hr: Apredica 24-hour HepG2 Assay for Cell Loss (AID 2282908); settings: high-content imaging;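 as to AC50: fit in both directions so a hit may be cell loss or gain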
Summary of the method: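 HepG2 cells exposed 24 hr to 0.39–200 uM compound in duplicate at 0.5% v/v final DMSO. Cells fixed in 3.7% formaldehyde and Hoechst 33342-stained. Cell number came from nuclear imaging at 20x. Bidirectional fit versus DMSO.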

[4] = APR_HepG2_MicrotubuleCSK_24hr: Apredica 24-hour HepG2 Assay for Microtubule CSK Stabilty (AID 2282909); settings: HepG2 microtubule cytoskeleton imaging, actives raise or lower the signal
Summary of the method: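 HepG2 cells were treated 24 hr with compound at 0.39–200 uM in duplicate (0.5% DMSO final), then fixed and permeabilized. Alpha-tubulin immunofluorescence was imaged by high-content microscopy, with bidirectional fitting against DMSO and taxol as positive control.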

[5] = APR_HepG2_MitoticArrest_24hr: Apredica 24-hour HepG2 Assay for Mitotic Arrest (AID 2282910); settings: high-content imaging, actives raise or lower the signal
Summary of the method: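 Compounds are dosed onto HepG2 cells across ten concentrations up to 200 uM for 24 hr. Cells are then fixed in 3.7% formaldehyde, permeabilised, and labelled for phospho-histone H3 and nuclei; images are scored by cell cycle analysis and fitted bidirectionally relative to DMSO.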

[6] = APR_HepG2_MitoMembPot_24hr: Apredica 24-hour HepG2 Assay for Mitochondrial Membrane Potential (AID 2282911); settings: imaging, actives raise or lower the signal
Summary of the method: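 Mitochondrial dye uptake (MitoTracker Red CMXRos, 250 nM, 30 min pre-fixation) in HepG2 after 24 hr compound exposure, 0.39–200 uM; ArrayScan images at 20x, activity fitted in both directions relative to DMSO.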

[7] = APR_HepG2_MitoMass_24hr: Apredica 24-hour HepG2 Assay for Mitochondrial Mass (AID 2282912); settings: high-content imaging, actives raise or lower the signal
Summary of the method: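 HepG2 cells exposed 24 hr to 0.39–200 uM compound, 0.5% v/v DMSO, in duplicate. Stained before fixation with 250 nM MitoTracker Red CMXRos for 30 min, then imaged at 20x with Hoechst nuclei. Fitted in both directions against DMSO.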

[8] = APR_HepG2_CellCycleArrest_72hr: Apredica 72-hour HepG2 Assay for Cell Cycle Arrest (AID 2282914); settings: high-content imaging, actives raise or lower the signal
Summary of the method: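 Using multiplexed high-content imaging, HepG2 nuclei stained with Hoechst 33342 (2 ug/mL) were analysed for DNA content after fixation and permeabilization. Treatment lasted 72 hr across 0.39–200 uM in duplicate with final DMSO 0.5% v/v; DMSO served as negative control.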

[9] = APR_HepG2_CellLoss_72hr: Apredica 72-hour HepG2 Assay for Cell Loss (AID 2282915); settings: high-content imaging
Summary of the method: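 Cell number comes from Hoechst 33342-labelled nuclei, imaged at 20x after 3.7% formaldehyde fixation. Dosing was 0.39–200 uM, ten concentrations in duplicate, 0.5% DMSO final, for 72 h. Bidirectional fit relative to DMSO baseline.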

[10] = APR_HepG2_MitoMembPot_72hr: Apredica 72-hour HepG2 Assay for Mitochondrial Membrane Potential (AID 2282917); settings: imaging, actives raise or lower the signal
Summary of the method: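 Membrane potential read by MitoTracker Red CMXRos (250 nM, 30 min, pre-fixation) fluorescence imaging of HepG2 after 72 hr exposure. Ten concentrations, 0.39–200 uM, duplicate wells, 0.5% DMSO; fitted in both directions against DMSO baseline.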

[11] = APR_HepG2_MitoticArrest_72hr: Apredica 72-hour HepG2 Assay for Mitotic Arrest (AID 2282918); settings: high-content imaging, actives raise or lower the signal
Summary of the method: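 Using high-content imaging of fixed HepG2 cells, phospho-histone H3 signal was measured following a 72 hr incubation with ten-point compound dilutions up to 200 uM. DMSO served as the negative control and baseline for bidirectional curve fitting.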

[12] = APR_HepG2_MicrotubuleCSK_72hr: Apredica 72-hour HepG2 Assay for Microtubule CSK Stabilty (AID 2282919); settings: HepG2 microtubule cytoskeleton, high-content imaging, actives raise or lower the signal
Summary of the method: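 Read-out is tubulin fluorescence intensity from high-content imaging of HepG2 cells, with nuclei identified by Hoechst 33342. Treatment lasts 72 h at 0.39–200 uM, and curves are fitted bidirectionally against the DMSO negative control.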

[13] = APR_HepG2_P-H2AX_24hr: Apredica 24-hour HepG2 Assay for H2AX Phosphorylation (AID 2282920); settings: high-content imaging, actives raise or lower the signal
Summary of the method: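 Human HepG2 liver cells, treated 24 hr with test chemicals (0.39–200 uM, final DMSO 0.5% v/v), are fixed and co-stained for phospho-H2A.x and c-Jun with Hoechst. Imaged intensity is fitted in both directions against DMSO controls.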

[14] = APR_HepG2_StressKinase_72hr: Apredica 72-hour HepG2 Assay for Stress Kinase (AID 2282921); settings: HepG2 stress kinase (phospho-c-Jun) imaging, actives raise or lower the signal
Summary of the method: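 HepG2 cells treated 72 hr with 0.39–200 uM compound, 0.5% v/v DMSO, duplicate wells. After formaldehyde fixation and Triton permeabilization, stained with anti-phospho-c-Jun (1:500) and Cy3 secondary, imaged at 20x. Fitted in both directions against DMSO.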

[15] = APR_HepG2_StressKinase_24hr: Apredica 24-hour HepG2 Assay for Stress Kinase (AID 2282922); settings: HepG2 stress kinase (phospho-c-Jun) imaging, actives raise or lower the signal
Summary of the method: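 HepG2, 24 hr dosing, 0.39–200 uM in duplicate, 0.5% DMSO; formaldehyde fix (3.7%), 0.5% Triton X-100; anti-phospho-c-Jun + Cy3 secondary, Hoechst counterstain; ArrayScan imaging; bidirectional curve fit vs DMSO baseline.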

[16] = APR_HepG2_MitoMass_72hr: Apredica 72-hour HepG2 Assay for Mitochondrial Mass (AID 2282924); settings: high-content imaging, actives raise or lower the signal;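 also: MitoTracker Red CMXRos stain intensity per cell imaged as mitochondrial mass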
Summary of the method: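 HepG2, 72 hr cmpd, 10 conc 0.39–200 uM in dup, DMSO 0.5% v/v. MitoTracker Red CMXRos 250 nM 30 min pre-fix; formaldehyde 3.7% fix 30 min RT. HCS imaging, gain/loss fit vs DMSO.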

[17] = APR_HepG2_NuclearSize_72hr: Apredica 72-hour HepG2 Assay for Nuclear Size (AID 2282925); settings: high-content imaging, actives raise or lower the signal
Summary of the method: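 HepG2; cpd 0.39–200 uM, 10 conc, duplicate; 72 h; DMSO 0.5% v/v; fix 3.7% formaldehyde 30 min RT; Triton permeabilization; Hoechst 2 ug/mL; HCS imaging 20x; nuclear diameter; gain/loss fit vs DMSO.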

[18] = APR_HepG2_P-H2AX_72hr: Apredica 72-hour HepG2 Assay for H2AX Phosphorylation (AID 2282916); settings: imaging, actives raise or lower the signal;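 also: phospho-histone H2A.x immunostain intensity per cell marking DNA damage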
Summary of the method: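 HepG2 cells treated 72 h at 0.39–200 uM, 0.5% DMSO final, duplicates. Formaldehyde-fixed, Triton-permeabilised, immunostained for phospho-H2A.x with Hoechst; fluorescence imaged at 20x, bidirectional fit versus DMSO.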

Measured: AC50

Cc1ccc(-c2cc(C(F)(F)F)nn2-c2ccc(S(N)(=O)=O)cc2)cc1
active: [2] 118 µM | [3] 66.7 µM | [5] 53.2 µM | [7] 64 µM | [8] 28.6 µM | [9] 40.8 µM | [13] 106 µM | [14] 111 µM
not listed: [18]
inactive: all other assays above

NC1CCCCC1
inactive: all assays above

CC(C)COC(=O)CCCCC(=O)OCC(C)C
not listed: [18]
inactive: all other assays above

Cn1cnc2c1c(=O)[nH]c(=O)n2C
inactive: all assays above

CC(=O)OC1CC(C)OC(C)O1 (stereo not drawn)
not listed: [18]
inactive: all other assays above

CSc1ccc(Oc2ccc(S(N)(=O)=O)cc2CN(C)C)cc1C
active: [3] 131 µM | [5] 88.9 µM | [6] 100 µM | [7] 100 µM | [9] 108 µM | [13] 92.5 µM
inactive: all other assays above

Cc1cn([C@H]2C=C[C@@H](CO)O2)c(=O)[nH]c1=O
inactive: all assays above

CC(C)NCC(O)c1ccc(O)c(O)c1 (stereo not drawn)
active: [9] 91.3 µM
not listed: [18]
inactive: all other assays above

O=NO
inactive: all assays above
